Data taken from PubChem BioAssay (NCI).
The panel holds about 79,000 compounds, 15% with a hit somewhere; the sample as a whole holds those more often. Cut-off read from the data, not from the text of the source: active = growth inhibition above about 70%; inactive = the rest.

Experiments:
[1] = NCI Yeast Anticancer Drug Screen. Data for the rad52 strain (AID 147);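 note: 0% = growth of vehicle-treated control cultures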; settings: S. cerevisiae rad52 mutant growth inhibition, hits give high values
How it was run: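 Read-out: growth inhibition versus vehicle-treated controls. Cells were a DNA repair-deficient yeast strain treated with compounds.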

[2] = NCI Yeast Anticancer Drug Screen. Data for the wt1 strain (AID 149);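 note: 0% = growth of vehicle-treated wt1 cultures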; settings: S. cerevisiae wt1 strain (SPY 50644) growth inhibition, hits give high values
How it was run: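 Each compound is tested on wt1 yeast and the loss of growth versus vehicle gives the inhibition value.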

[3] = NCI Yeast Anticancer Drug Screen. Data for the rad50EPP+ strain (AID 151);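 note: 0% = growth of vehicle-treated control cultures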; settings: S. cerevisiae rad50 mutant strain, hits give high values
How it was run: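 Growth inhibition read against vehicle controls in rad50EPP+ yeast, a strain altered in DNA damage repair, after compound exposure.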

[4] = NCI Yeast Anticancer Drug Screen. Data for the mgt1 strain (AID 153); settings: S. cerevisiae mgt1 mutant growth inhibition, hits give high values
How it was run: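 mgt1 yeast grown with test compound; read-out is growth inhibition versus vehicle-treated cultures.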

[5] = NCI Yeast Anticancer Drug Screen. Data for the rad50 strain (AID 155);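 note: 0% = growth of vehicle-only cultures of the same strain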; settings: S. cerevisiae rad50 strain growth inhibition, hits give high values
How it was run: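 Vehicle-treated cultures provide the reference for the growth inhibition reported for compound-exposed, repair-deficient yeast.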

[6] = NCI Yeast Anticancer Drug Screen. Data for the mec2-1 strain (AID 157); settings: S. cerevisiae mec2-1 strain, hits give high values
How it was run: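 Yeast mec2-1 mutant treated with compound. Readout: growth inhibition vs vehicle controls.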

[7] = NCI Yeast Anticancer Drug Screen. Data for the rad14 strain (AID 159);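 note: 0% = growth of vehicle-treated control cultures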; settings: S. cerevisiae rad14 strain growth inhibition, hits give high values
How it was run: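 Inhibition of growth is reported for a repair-deficient yeast mutant following compound treatment, calculated relative to cultures that received vehicle.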

[8] = NCI Yeast Anticancer Drug Screen. Data for the sgs1 mgt1 strain (AID 161);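 note: 0% = growth of cultures given vehicle only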; settings: S. cerevisiae sgs1 mgt1 strain, hits give high values
How it was run: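 Test agents were incubated with a DNA-repair-mutant yeast strain. Growth was then read and compared against vehicle-treated controls.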

[9] = NCI Yeast Anticancer Drug Screen. Data for the CLN2oe strain (AID 163);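 note: 0% = growth of vehicle-only control cultures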; settings: S. cerevisiae CLN2oe strain, hits give high values
How it was run: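 Read-out: yeast growth inhibition, expressed relative to vehicle-only controls. The strain bears an engineered cell-cycle alteration.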

[10] = NCI Yeast Anticancer Drug Screen. Data for the cln2 rad14 strain (AID 165);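 note: 0% = growth equal to vehicle treated cultures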; settings: S. cerevisiae cln2 rad14 strain, hits give high values
How it was run: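 cln2 rad14 yeast strain; compound exposure; growth inhibition read vs vehicle controls.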

[11] = NCI Yeast Anticancer Drug Screen. Data for the bub3 strain (AID 167); settings: S. cerevisiae bub3 mutant strain, hits give high values
How it was run: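 Mutant yeast screening strain plus compound; vehicle-treated cultures serve as the 0% inhibition reference.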

[12] = NCI Yeast Anticancer Drug Screen. Data for the wt2 strain (AID 169); settings: S. cerevisiae wt2 strain growth inhibition, hits give high values
How it was run: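 Read-out: growth inhibition versus vehicle-treated control cultures after compound exposure of the yeast strain.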

[13] = NCI Yeast Anticancer Drug Screen. Data for the mlh1 strain (AID 171);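 note: 0% = growth of vehicle-treated control cultures of the same strain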; settings: S. cerevisiae mlh1 strain growth inhibition, hits give high values
How it was run: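 Read-out: growth inhibition versus vehicle controls. Strain: engineered yeast with a defined DNA repair or cell cycle defect, compound-treated.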

[14] = NCI Yeast Anticancer Drug Screen. Data for the sgs1 strain (AID 173);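 note: 0% = growth of vehicle-only control cultures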; settings: S. cerevisiae sgs1 mutant, hits give high values
How it was run: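 Read-out: yeast growth inhibition relative to vehicle controls, following compound exposure of a strain with a defined DNA repair/cell cycle alteration.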

[15] = NCI Yeast Anticancer Drug Screen. Data for the mlh1 rad18 strain (AID 175); settings: S. cerevisiae mlh1 rad18 strain growth inhibition, hits give high values
How it was run: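 Yeast w/ defined DNA-repair lesions; compound exposure; growth vs vehicle controls → % inhibition.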

[16] = NCI Yeast Anticancer Drug Screen. Data for the rad18 strain (AID 177); settings: S. cerevisiae rad18 mutant growth inhibition, hits give high values
How it was run: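 Readout: growth inhibition vs vehicle controls. Cells: genetically altered yeast strain, DNA repair defect.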

[17] = at 5.0 µM (retest, dose inferred, filed as 0.5)
[18] = at 50.0 µM (retest, dose inferred, filed as 5.0)

Measured: growth inhibition

CC(C)OC(=O)Oc1ccccc1OC(=O)OC(C)C
inactive: [1]; at 1.2 µM -3% | [1]; at 3.7 µM -3% | [1]; at 11.0 µM 1% | [1]; at 33.0 µM 2% | [1]; at 100.0 µM -3% | [2]; at 1.2 µM -2% | [2]; at 3.7 µM -3% | [2]; at 11.0 µM -1% | [2]; at 33.0 µM -3% | [2]; at 100.0 µM -2% | [3]; at 1.2 µM -1% | [3]; at 3.7 µM 2% | [3]; at 11.0 µM 2% | [3]; at 33.0 µM -1% | [3]; at 100.0 µM 2% | [4]; at 1.2 µM 2% | [4]; at 3.7 µM 3% | [4]; at 11.0 µM 3% | [4]; at 33.0 µM 2% | [4]; at 100.0 µM 4% | [5]; at 1.2 µM -5% | [5]; at 3.7 µM -3% | [5]; [17] 1% | [5]; at 11.0 µM -2% | [5]; at 33.0 µM -1% | [5]; [18] 3% | [5]; at 50.0 µM 39.3% | [5]; at 100.0 µM -1% | [6]; at 1.2 µM 0% | [6]; at 3.7 µM -1% | [6]; [17] -15% | [6]; at 11.0 µM 0% | [6]; at 33.0 µM 0% | [6]; [18] -5% | [6]; at 50.0 µM 20.9% | [6]; at 100.0 µM -1% | [7]; at 1.2 µM -6% | [7]; at 3.7 µM -4% | [7]; at 11.0 µM -3% | [7]; at 33.0 µM 0% | [7]; at 100.0 µM 0% | [8]; [17] -2% | [8]; [18] -6% | [8]; at 50.0 µM 1.8% | [9]; at 1.2 µM 2% | [9]; at 3.7 µM 4% | [9]; at 11.0 µM 3% | [9]; at 33.0 µM 1% | [9]; at 100.0 µM 4% | [10]; [17] 26% | [10]; [18] 55% | [10]; at 50.0 µM 23.2% | [11]; at 1.2 µM 0% | [11]; at 3.7 µM 0% | [11]; [17] 15% | [11]; at 11.0 µM 4% | [11]; at 33.0 µM 7% | [11]; [18] 8% | [11]; at 50.0 µM 15.7% | [11]; at 100.0 µM 9% | [12]; at 1.2 µM -3% | [12]; at 3.7 µM -2% | [12]; at 11.0 µM -2% | [12]; at 33.0 µM -3% | [12]; at 100.0 µM -2% | [13]; at 1.2 µM 0% | [13]; at 3.7 µM 1% | [13]; at 11.0 µM 2% | [13]; at 33.0 µM 3% | [13]; at 100.0 µM 3% | [14]; at 1.2 µM -1% | [14]; at 3.7 µM 0% | [14]; at 11.0 µM 1% | [14]; at 33.0 µM 1% | [14]; at 100.0 µM 2% | [15]; [17] -20% | [15]; [18] -7% | [15]; at 50.0 µM -9.1% | [16]; at 1.2 µM -3% | [16]; at 3.7 µM 1% | [16]; at 11.0 µM 0% | [16]; at 33.0 µM -3% | [16]; at 100.0 µM 0%
